In PubChem BioAssay (Tox21) one finds Potency data, which are given here for 19 molecules.

A short description of test [1]: qHTS assay to identify small molecule antagonists of the thyroid receptor (TR) signaling pathway - cell viability counter screen (AID 743064). Note: nearly all actives have a fitted effect of over 50% in size. Note: potency is the fitted concentration of half-maximal effect. Put shortly:
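Compounds were tested on GH3.TRE-Luc cells in the presence of T3 at 1 nM final. Following 23.5 h at 37 °C, cell viability was quantified by CellTiter-Fluor.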
On the technique in general: qHTS replaces the single test concentration by a dilution series.

Test [2] in a line: qHTS assay to identify small molecule antagonists of the thyroid receptor (TR) signaling pathway (AID 743065). Note: nearly all actives have a fitted effect of over 55% in size. Note: potency is the fitted concentration of half-maximal effect. The procedure, abridged:
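GH3.TRE-Luc rat pituitary cells carrying two TR response elements driving luciferase were plated for 4 h, given compound plus 1 nM T3 (final), and incubated 23.5 h at 37 C. ONE-Glo luminescence measured reporter inhibition; CellTiter-Fluor fluorescence tracked cytotoxicity.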

The test system of test [3] is thyroid hormone receptor (rat, GH3 cells). The test can be described thus: qHTS assay to identify small molecule agonists of the thyroid receptor (TR) signaling pathway (AID 743066; calls by dose curve).
Test [4] deals with Estrogen receptor (Homo sapiens) (UniProt P03372). In words: qHTS assay to identify small molecule antagonists of the estrogen receptor alpha (ER-alpha) signaling pathway (AID 743069; active = well fitted curve in the direction sought with a large enough effect in the signal ratio in the repeat runs, not every such curve was filed as active; the % refers to the signal ratio). Put shortly:
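Estradiol-stimulated ER-alpha-UAS-bla HEK293 cells, 18 hr compound exposure at 37C. LiveBLAzer B/G substrate, 2 hr RT, fluorescence read.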

The nature of test [5]: qHTS assay to identify small molecule antagonists of the estrogen receptor alpha (ER-alpha) signaling pathway - cell viability counter screen (AID 743074; calls by dose curve;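 note: HEK293 cells carrying ER-alpha-UAS-bla reporter stimulated with 17beta-estradiol; nearly all actives have a fitted effect of over 45% in size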).
Test [6] concerns the target Estrogen receptor (Homo sapiens) (UniProt P03372). In words: qHTS assay to identify small molecule agonists of the estrogen receptor alpha (ER-alpha) signaling pathway (AID 743075; calls by dose curve;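 note: HEK293 GripTite cells with ER-alpha and UAS-driven beta-lactamase reporter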).
Test [7] has the same target. The test can be described thus: qHTS assay to identify small molecule agonists of the estrogen receptor alpha (ER-alpha) signaling pathway using the BG1 cell line (AID 743079). Note: nearly all actives have a fitted effect of over 20% in size. Note: potency is the fitted concentration of half-maximal effect. As to conditions: BG1Luc4E2 cells, ERE-luciferase agonist, 22 h; activation: at 70.3 µM (top of the series).
Test [8] is described as follows: qHTS assay to identify small molecule antagonists of the estrogen receptor alpha (ER-alpha) signaling pathway using the BG1 cell line (AID 743080; calls by dose curve;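 note: BG1 cells stimulated with 17beta-estradiol alongside compound; nearly all actives have a fitted effect of over 25% in size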). The procedure, abridged:
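Endogenous full-length ER-alpha in BG1-Luc-4E2 cells drives a stably integrated 4×ERE luciferase gene; compounds were tested against 17beta-estradiol over 21.5 h, with luminescence and multiplexed viability fluorescence recorded.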

A short description of test [9]: qHTS assay to identify small molecule antagonists of the estrogen receptor alpha (ER-alpha) signaling pathway using the BG1 cell line - cell viability counter screen (AID 743081).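 Note: compound given together with 17beta-estradiol as the ER stimulus; nearly all actives have a fitted effect of over 45% in size.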
The target of the next test is Aromatase (Homo sapiens) (UniProt P11511). In words: qHTS assay to identify aromatase inhibitors (AID 743083). Note: nearly all actives have a fitted effect of over 55% in size.

Records with an inconclusive call do not appear. The source made the active and inactive calls. Unless noted, calls come from the whole dose curve; as a rule, active = well fitted curve in the direction sought with a large enough effect in the repeat runs; inconclusive = weak or mixed curves; inactive = no such curve, though single readings can be large; an effect the other way counts as inactive or inconclusive. Positions of bridges follow the written chain, without caps; N, C: chain ends. Non-standard residues stand in square brackets, D forms with d. Residues, ends and D or L forms follow the SMILES beside them. *: point of attachment. X2 = CC[C@H](C)CCCCC(=O)*; Dab = NCC[C@H](N)C(=O)O

Sequence of Estrogen receptor (Homo sapiens) (P03372 whole entry, looked up): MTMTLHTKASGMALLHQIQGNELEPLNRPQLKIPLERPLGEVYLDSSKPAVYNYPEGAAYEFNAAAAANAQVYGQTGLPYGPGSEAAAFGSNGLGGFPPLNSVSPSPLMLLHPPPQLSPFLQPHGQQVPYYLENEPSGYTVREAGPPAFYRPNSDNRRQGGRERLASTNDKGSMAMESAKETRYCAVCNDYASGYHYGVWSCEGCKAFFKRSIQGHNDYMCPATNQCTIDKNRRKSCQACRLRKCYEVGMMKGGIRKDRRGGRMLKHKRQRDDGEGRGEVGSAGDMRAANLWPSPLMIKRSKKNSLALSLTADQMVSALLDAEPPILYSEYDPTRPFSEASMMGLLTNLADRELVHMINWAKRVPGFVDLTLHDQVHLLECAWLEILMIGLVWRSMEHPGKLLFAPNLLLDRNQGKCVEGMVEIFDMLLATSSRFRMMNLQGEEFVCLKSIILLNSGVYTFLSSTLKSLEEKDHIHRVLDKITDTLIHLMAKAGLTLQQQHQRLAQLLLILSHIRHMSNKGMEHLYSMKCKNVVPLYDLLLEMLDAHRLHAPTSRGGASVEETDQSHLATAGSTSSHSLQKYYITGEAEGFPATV
Sequence of Aromatase (Homo sapiens) (P11511 whole entry, looked up): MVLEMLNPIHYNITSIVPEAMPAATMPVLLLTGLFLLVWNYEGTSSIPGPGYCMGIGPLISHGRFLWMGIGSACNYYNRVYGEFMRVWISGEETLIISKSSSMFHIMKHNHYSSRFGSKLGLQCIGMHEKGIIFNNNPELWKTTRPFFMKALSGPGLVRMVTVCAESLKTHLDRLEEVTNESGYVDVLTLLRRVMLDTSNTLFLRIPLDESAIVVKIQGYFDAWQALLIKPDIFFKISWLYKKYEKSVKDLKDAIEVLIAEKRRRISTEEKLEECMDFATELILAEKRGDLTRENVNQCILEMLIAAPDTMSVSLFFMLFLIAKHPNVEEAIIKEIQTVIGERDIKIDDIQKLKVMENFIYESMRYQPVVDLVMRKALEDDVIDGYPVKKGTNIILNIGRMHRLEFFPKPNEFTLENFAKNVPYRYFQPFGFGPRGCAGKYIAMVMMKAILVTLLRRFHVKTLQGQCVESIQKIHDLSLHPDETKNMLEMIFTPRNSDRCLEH

Consider `O=C(CO)[C@@H](O)[C@H](O)[C@@H](O)C(=O)O`, for which the Potency entry in test [1], in test [2], in [3], in [4], in test [5] and in test [6] was “inactive” in each case. Further, the Potency entry (in [7]; in test [8]; in test [9]; with Aromatase (Homo sapiens)) was “inactive” each time.
Turning to `CN(C)CC/C=C1/c2ccccc2CSc2ccccc21`, the Potency in [1] was 4.52 µM (active); in [2] it was 9.02 µM (active). Also, the Potency result in test [3], in test [4], in test [5], in [6], in [7] and in test [8] was “inactive” each time. Besides, the Potency result (in test [9]; with Aromatase (Homo sapiens)) was “inactive” throughout.
With `COC(=O)[C@@H](N)CS`, the Potency result in [1], in [2], in test [3], in test [4], in [5] and in test [6] was “inactive” in each case. In addition, the Potency result (in [8]; in [9]; in the test with Aromatase (Homo sapiens)) was “inactive” throughout. The Potency in test [7] was 26.6 µM (active).
Consider `[O]=[Bi][O]C(=O)[O][Bi]=[O]`, for which the Potency result in test [1], in [2], in test [3], in test [4], in test [5] and in test [6] was “inactive” throughout. Moreover, the Potency result (in test [7]; in [8]; in test [9]; in the test with Aromatase (Homo sapiens)) was “inactive” throughout.
Turning to `CC[C@H](C)CCCCC(=O)N[C@@H](CCN)C(=O)N[C@H](C(=O)N[C@@H](CCN)C(=O)N[C@H]1CCNC(=O)[C@@H]([C@H](C)O)NC(=O)[C@H](CCN)NC(=O)[C@H](CCN)NC(=O)[C@H](CC(C)C)NC(=O)[C@@H](CC(C)C)NC(=O)[C@H](CCN)NC1=O)[C@@H](C)O` (X2-[Dab]T[Dab][Dab][Dab][dL]L[Dab][Dab][dT]; lactam 4-C), the Potency result in test [1], in test [2], in test [3], in [4], in test [5] and in test [6] was “inactive” in each case. Moreover, the Potency entry (in [7]; in [8]; in test [9]; with Aromatase (Homo sapiens)) was “inactive” in each case.
`CCCCC(O)c1ccccc1` (stereo not given): the Potency result in [1], in test [2], in test [3], in test [4], in test [5] and in test [6] was “inactive” throughout. Also, the Potency result (in test [8]; in test [9]; with Aromatase (Homo sapiens)) was “inactive” throughout. Besides, the Potency in test [7] is 21.1 µM (active).
Regarding `CN(C)C=Nc1c(I)cc(I)c(CCC(=O)O)c1I`, the Potency entry in test [1], in [2], in [3], in test [4], in test [5] and in [6] was “inactive” each time. The Potency result (in [7]; in test [8]; in test [9]; with Aromatase (Homo sapiens)) was “inactive” each time.
`CC(=O)O[C@H]1C[C@@]2(C)[C@@H](C[C@@H](O)[C@H]3[C@@]4(C)CC[C@@H](O)[C@@H](C)[C@@H]4CC[C@@]32C)/C1=C(\CCC=C(C)C)C(=O)O`: the Potency result in [1], in test [2], in test [3], in [4], in [5] and in test [6] was “inactive” in each case. The Potency entry (in test [7]; in test [8]; in test [9]; in the test with Aromatase (Homo sapiens)) was “inactive” in each case.
In the case of `O=C(O)c1cccc(/C=C2/C[C@@H]3[C@@H](/C=C/[C@@H](O)C4CCCCC4)[C@H](O)C[C@@H]3O2)c1`, the Potency entry in test [1], in test [2], in test [3], in test [4], in test [5] and in test [6] was “inactive” in each case. Further, the Potency result (in test [7]; in test [8]; in test [9]; in the test with Aromatase (Homo sapiens)) was “inactive” throughout.
Turning to `O=C(O)COc1ccc(CCNS(=O)(=O)c2ccccc2)s1`, the Potency result in test [1], in test [2], in test [3], in test [4], in test [5] and in [6] was “inactive” throughout. Also, the Potency entry (in test [7]; in [8]; in [9]; with Aromatase (Homo sapiens)) was “inactive” in each case.
On to `O=C1NCCN1c1ncc([N+](=O)[O-])s1`, for which the Potency result in [1], in test [2], in test [3], in test [4], in test [5] and in [6] was “inactive” each time. Besides, the Potency entry (in test [7]; in [8]; in test [9]; in the test with Aromatase (Homo sapiens)) was “inactive” throughout.
On to `C[C@@H]1C/C=C/C=C/C=C/C=C/[C@H](O[C@@H]2O[C@H](C)[C@@H](O)[C@H](N)[C@@H]2O)C[C@@H]2O[C@](O)(C[C@@H](O)C[C@H]3O[C@@H]3/C=C/C(=O)O1)C[C@H](O)[C@H]2C(=O)O`, for which the Potency entry in test [1], in test [2], in [3], in test [4], in test [5] and in test [6] was “inactive” throughout. Moreover, the Potency entry (in [7]; in [8]; in test [9]; with Aromatase (Homo sapiens)) was “inactive” each time.
Take `CN(C(=O)CO)c1c(I)c(C(=O)NCC(O)CO)c(I)c(C(=O)NCC(O)CO)c1I` (stereo not given): the Potency result in [1], in test [2], in test [3], in test [4], in test [5] and in test [6] was “inactive” each time. Also, the Potency result (in [7]; in test [8]; in test [9]; in the test with Aromatase (Homo sapiens)) was “inactive” each time.
Turning to `CCCCCCCCCCCCCCCC(=O)O[C@@H]1[C@@H](O)[C@@H](O)[C@@H]([C@H](NC(=O)[C@@H]2C[C@@H](CCC)CN2C)[C@H](C)Cl)O[C@@H]1SC`, the Potency entry in test [1], in [2], in test [3], in test [4], in [5] and in [6] was “inactive” in each case. The Potency result (in test [7]; in test [8]; in test [9]; in the test with Aromatase (Homo sapiens)) was “inactive” each time.
Turning to `COCC1=C(C(=O)OC(C)OC(=O)OC(C)C)N2C(=O)[C@@H](NC(=O)/C(=N\OC)c3csc(N)n3)[C@H]2SC1` (stereo not given in full), the Potency entry in [1], in test [2], in test [3], in test [4], in test [5] and in [6] was “inactive” throughout. For the same molecule, the Potency result (in test [7]; in test [8]; in test [9]; with Aromatase (Homo sapiens)) was “inactive” throughout.
For `O=C(O)c1cc(N=Nc2ccc(O)c(C(=O)O)c2)ccc1O`, the Potency result in test [1], in test [2], in test [3], in [4], in test [5] and in test [6] was “inactive” in each case. The Potency entry (in [7]; in test [8]; in test [9]; in the test with Aromatase (Homo sapiens)) was “inactive” each time.
For `CC(C)CN(C[C@@H](OP(=O)(O)O)[C@H](Cc1ccccc1)NC(=O)O[C@H]1CCOC1)S(=O)(=O)c1ccc(N)cc1`, the Potency result in test [1], in test [2], in test [3], in test [4], in test [5] and in [6] was “inactive” in each case. The Potency result (in test [7]; in test [8]; in test [9]; with Aromatase (Homo sapiens)) was “inactive” each time.
`Cc1nc(NS(=O)(=O)c2ccc(N)cc2)nc(C)c1Br`: the Potency result in test [1], in [2], in test [3], in test [4], in test [5] and in test [6] was “inactive” in each case. Besides, the Potency result (in [7]; in test [8]; in test [9]; with Aromatase (Homo sapiens)) was “inactive” each time.
Consider `CCC(C)[C@@H](N)C(=O)O` (stereo not given in full), for which the Potency entry in [1], in test [2], in test [3], in test [4], in [5] and in test [6] was “inactive” throughout. For the same molecule, the Potency entry (in test [7]; in test [8]; in test [9]; in the test with Aromatase (Homo sapiens)) was “inactive” throughout.
